High-throughput results: PubChem BioAssay, National Center for Advancing Translational Sciences (NCATS)
This excerpt belongs to a sample that is enriched for hits.
FBPA Giardia inh: inhibitors of Giardia lamblia fructose-1,6-bisphosphate aldolase; AID 2451; Potency, µM (series often up to 59.6 µM), most hits filed as inhibitors; A8B2U2; purified Giardia FBPA; hit rate 0.71% among 290,000; note: nearly all actives have a fitted effect of over 55% in size
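Giardia FBPA (40 nM reagent) was preincubated 10 min at RT with compound (up to 57.5 uM final), then substrate plus GAPDH/TPI/NAD/arsenate coupling system with diaphorase/resazurin was added; resorufin fluorescence (525/598 nm) was read after 20 min.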
TbPYK inhibitor: blocks Trypanosoma brucei pyruvate kinase | Q57TT1 | TbPYK enzyme, Kinase-Glo Plus ATP luminescence, 45 min | Potency, µM (top dose mostly 76.8 µM), actives largely listed as inhibitors | hit rate 0.12% among 410,000; note: nearly all actives have a fitted effect of over 50% in size
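Screened from lowest to highest concentration, compounds were pinned into TbPYK/substrate mixtures, and ADP (130 uM final) was added. Plates sat at room temperature for 45 min prior to Kinase-Glo Plus detection by luminescence.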
Cycloheximide cs: affects cycloheximide protein synthesis inhibition readout, counter-screen | cell reporter, cycloheximide protein synthesis inhibition counterscreen | max response, % | hit rate 12% among 300,000 | AID 2314; in the data active = max response mostly above about 13%, no sharp cut-off; inactive = mostly below about 14%; note: read at 38.3 µM for the half of the compounds with a filed dose
LmPK inh: LmPK (Leishmania mexicana) enzyme inhibition; Potency, µM (highest dose often 57.5 µM), actives largely listed as inhibitors; Q27686; AID 1721; purified LmPK, Kinase-Glo ATP luminescence, 1 h; hit rate 0.37% among 290,000
Target sequence (Q27686 whole entry, looked up): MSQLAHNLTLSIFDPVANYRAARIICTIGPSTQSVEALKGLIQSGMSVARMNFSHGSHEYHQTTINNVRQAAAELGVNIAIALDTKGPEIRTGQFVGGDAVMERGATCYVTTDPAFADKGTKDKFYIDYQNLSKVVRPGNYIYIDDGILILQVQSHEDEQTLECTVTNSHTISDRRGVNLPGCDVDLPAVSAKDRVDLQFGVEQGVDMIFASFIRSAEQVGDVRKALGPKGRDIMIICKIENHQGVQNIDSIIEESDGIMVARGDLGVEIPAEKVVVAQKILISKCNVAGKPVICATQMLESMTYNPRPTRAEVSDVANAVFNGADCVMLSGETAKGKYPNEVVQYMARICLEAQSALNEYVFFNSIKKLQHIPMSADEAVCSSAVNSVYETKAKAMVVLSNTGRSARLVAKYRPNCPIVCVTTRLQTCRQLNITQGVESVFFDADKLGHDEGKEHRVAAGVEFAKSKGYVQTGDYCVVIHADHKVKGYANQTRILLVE
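Screened at intermediate enzyme activity to detect both inhibitors and activators: LmPK at 0.1 nM, with a 0.5 nM enzyme column as activation reference. PEP 0.5 mM, ADP 0.1 mM; ATP detected by luminescence after 1 h.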
Shiga toxin inh: blocks Shiga toxin action in Vero cells | inhibition, % at 38.7 µM | hit rate 9.2% among 290,000 | AID 2315 | Vero cells, Shiga toxin protein synthesis inhibition reporter; in the data active = inhibition mostly above about 28%, no sharp cut-off; inactive = mostly below about 43%
RE007 growth inh: less growth of the S. pombe RE007 Vpr strain; S. pombe RE007 Vpr strain, BacTiter-Glo ATP luminescence, 24 h; hit rate 0.21% among 360,000; Potency, µM (top dose mostly 92.2 µM), usual class: inhibitors; active = well fitted falling curve with a large enough effect; note: nearly all actives have a fitted effect of over 50% in size
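Fission yeast RE007 carrying one integrated HIV-1 vpr copy, seeded at OD 0.01 in PMG+AL medium with 23 nL pinned compound. Grown 24 h at 30 degrees; viability read by BacTiter-Glo luminescence after 5 min.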
A number is an active result; [ ] = remark or other dose. Unless noted, calls come from the whole dose curve; as a rule, active = well fitted curve in the direction sought with a large enough effect; inconclusive = small, poorly fitted or top-dose-only effect, or another doubt; inactive = no such curve, though single readings can be large; an effect the other way counts as inactive or inconclusive.

COc1ccc(-c2nc3sc(CCNC(=O)c4cc(OC)c(OC)c(OC)c4)c(C)n3n2)cc1 was read as TbPYK inhibitor inactive.
CCn1c(COc2ccc(C)cc2)nc2ccccc21 was read as FBPA Giardia inh inactive, TbPYK inhibitor inactive, Cycloheximide cs 43.9, LmPK inh inactive, Shiga toxin inh 78.6 and RE007 growth inh inactive.
`COc1ccc(Cc2noc(-c3ccc(OC)c(OC)c3)n2)cc1OC` gave FBPA Giardia inh inactive, TbPYK inhibitor inactive, Cycloheximide cs inactive, LmPK inh inactive, Shiga toxin inh inactive and RE007 growth inh inactive.
Screening CCOc1ccc(C(=O)c2nc3c(n2O)CCCCC3)cc1 returned FBPA Giardia inh inactive, TbPYK inhibitor inactive, Cycloheximide cs inactive, LmPK inh inactive, Shiga toxin inh inactive and RE007 growth inh inactive.
Screening O=C(N/N=C(/c1ccccc1)c1ccncc1)c1ccc2c(c1)OCO2 returned FBPA Giardia inh inactive, TbPYK inhibitor inactive, Cycloheximide cs inactive, LmPK inh inactive, Shiga toxin inh inactive and RE007 growth inh inactive.
`O=[N+]([O-])c1ccccc1/C=N/N1CCN(Cc2ccccc2)CC1` gave FBPA Giardia inh inactive, TbPYK inhibitor inactive, Cycloheximide cs 45, LmPK inh inactive and RE007 growth inh inactive.
`Cc1ccccc1NC(=O)c1ccccn1` gave FBPA Giardia inh inactive, TbPYK inhibitor inactive, Cycloheximide cs 29, LmPK inh inactive, Shiga toxin inh 57 and RE007 growth inh inactive.
Screening c1cc(CN2CCCNCCNCCCNCC2)ccc1CN1CCCNCCNCCCNCC1 returned FBPA Giardia inh inactive, Cycloheximide cs inactive and Shiga toxin inh inactive.
COc1cccc(N2CCN(c3ncnc4onc(-c5ccc(Cl)cc5)c34)CC2)c1 was read as TbPYK inhibitor inactive.
For O=C(Nc1cccc(F)c1)N1CC[C@@]2(CCCN(C(=O)c3csnn3)C2)C1 the results were FBPA Giardia inh inactive and TbPYK inhibitor inactive.
COc1ccc(-n2c(=O)c(C)nc3cnc(Oc4cccc(Cl)c4)nc32)cc1 was read as FBPA Giardia inh inactive and TbPYK inhibitor inactive.
For COCCCNC(=S)N1CCN(c2nc3ccccc3s2)CC1 the results were FBPA Giardia inh inactive, TbPYK inhibitor inactive, Cycloheximide cs 13.7, LmPK inh inactive, Shiga toxin inh inactive and RE007 growth inh inactive.
`Nc1c2c(=O)oc(-c3ccccc3)cc2nn1-c1ccccc1` gave FBPA Giardia inh inactive, TbPYK inhibitor inactive, Cycloheximide cs 38, LmPK inh inactive, Shiga toxin inh 115 and RE007 growth inh inactive.
For O=C(OCC(=O)N1CCCC1=O)c1cc(Cl)ccc1O the results were TbPYK inhibitor inactive and RE007 growth inh 16µM.
`COCCNC(=O)/C(C#N)=C/c1cccc(/C=C(\C#N)C(=O)NCCOC)c1` gave FBPA Giardia inh inactive, TbPYK inhibitor inactive, Cycloheximide cs inactive, LmPK inh inactive, Shiga toxin inh inactive and RE007 growth inh inactive.
For CCc1c(C)c2cc3c(c(C)c2oc1=O)OCN(CCc1ccccc1F)C3 the results were TbPYK inhibitor inactive.
`Cc1ccccc1OCCOc1ccccc1C=C(C#N)C#N` gave FBPA Giardia inh inactive, Cycloheximide cs 28.2, LmPK inh inactive and Shiga toxin inh 35.5.
Screening COc1ccc(NC(=O)CNS(=O)(=O)c2cccs2)cc1 returned FBPA Giardia inh inactive, TbPYK inhibitor inactive, Cycloheximide cs inactive, LmPK inh inactive, Shiga toxin inh inactive and RE007 growth inh inactive.
CCCn1ncc2c(Nc3ccc(C)c(C)c3)ncnc21 was read as FBPA Giardia inh inactive, TbPYK inhibitor inactive, Cycloheximide cs 46.9, LmPK inh inactive, Shiga toxin inh 109.5 and RE007 growth inh inactive.
For Cc1ccccc1CCNC(=O)c1ccc2c(c1)nc1n2CCC(C)C1 (stereo unspecified) the results were TbPYK inhibitor inactive.
